RBX1-CUL1 inh – inhibitors of human ROC1-CUL1 ubiquitin ligase activity | in vitro K48 di-Ub FRET, acceptor:donor ratio, 45 min | inhibition, % at 10 µM | hit rate 0.6% among 140,000 | AID 1347404; in the data active means inhibition above about 25%
Target sequence (P62877 whole entry, looked up): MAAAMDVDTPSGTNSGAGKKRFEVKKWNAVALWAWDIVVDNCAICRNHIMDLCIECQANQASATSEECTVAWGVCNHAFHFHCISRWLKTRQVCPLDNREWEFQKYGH
Target sequence (Q13616 whole entry, looked up): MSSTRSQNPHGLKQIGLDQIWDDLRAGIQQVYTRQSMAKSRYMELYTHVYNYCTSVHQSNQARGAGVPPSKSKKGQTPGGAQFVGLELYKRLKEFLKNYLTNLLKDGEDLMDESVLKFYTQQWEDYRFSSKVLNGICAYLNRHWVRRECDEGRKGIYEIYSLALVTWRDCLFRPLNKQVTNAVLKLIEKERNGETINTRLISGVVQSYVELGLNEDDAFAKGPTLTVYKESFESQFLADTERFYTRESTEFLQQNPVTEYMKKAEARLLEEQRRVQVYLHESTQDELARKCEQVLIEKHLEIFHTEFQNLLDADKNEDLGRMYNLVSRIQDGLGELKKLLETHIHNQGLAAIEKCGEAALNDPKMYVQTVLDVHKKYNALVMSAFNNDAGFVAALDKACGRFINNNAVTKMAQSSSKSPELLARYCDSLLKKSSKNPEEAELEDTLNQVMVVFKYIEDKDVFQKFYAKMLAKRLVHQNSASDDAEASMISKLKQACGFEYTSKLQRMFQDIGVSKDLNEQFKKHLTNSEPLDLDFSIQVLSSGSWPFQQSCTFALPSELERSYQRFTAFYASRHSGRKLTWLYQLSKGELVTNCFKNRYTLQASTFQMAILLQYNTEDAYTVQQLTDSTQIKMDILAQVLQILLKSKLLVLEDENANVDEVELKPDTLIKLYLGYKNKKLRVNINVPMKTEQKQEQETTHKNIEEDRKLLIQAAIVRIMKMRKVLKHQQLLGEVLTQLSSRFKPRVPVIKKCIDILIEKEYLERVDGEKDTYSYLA
Large screens that a line does not name were inactive. Many of the other results were omitted from the sample, so hits are more common in it than they were.

O=C1S/C(=C\c2cc(Br)cc(Br)c2O)C(=O)N1c1ccc(Cl)cc1	RBX1-CUL1 inh 31
Cc1ccc2c(c1)c1c3n2CC(=O)N(Cc2ccccc2)C3CCC1 (stereo unspecified)	none
CC1(N2CCCCC2)C(=O)c2ccccc2C1=O	none
Cc1cccc(NC(=O)c2ccccc2NC(=O)C2CCCCC2C(=O)O)c1 (stereo unspecified)	none
CN1C(=O)C(c2cccc(Cl)c2)C(=O)c2ccccc21 (stereo unspecified)	none
Cc1nc(CSc2ncnc3scc(-c4ccccc4)c23)cs1	none
Cc1ccc2[nH]nc(C(=O)N3CCC(Cn4cc(CCO)nn4)CC3)c2c1	none
CCCCC(=Nc1ccccc1C)C1C(=O)CC(c2ccccc2)CC1=O (stereo unspecified)	none
O=C1C2C(c3ccc(F)c(Cl)c3)OC3(C(=O)c4ccccc4C3=O)C2C(=O)N1c1ccc(Br)cc1 (stereo unspecified)	RBX1-CUL1 inh 93
CC(Cc1cc(C(=O)NCc2cnn(-c3ccc(F)cc3)c2)on1)c1ccccc1 (stereo unspecified)	none
CC1=NN(c2ccccc2)C(=O)C1C=Nc1ccccc1-c1nnc(SCc2ccccc2)[nH]c1=O (stereo unspecified)	RBX1-CUL1 inh 37
O=C(CSc1nc2ccccc2c(=O)[nH]1)c1ccc(O)c(O)c1	RBX1-CUL1 inh 103
COCCN(Cc1cccnc1)CC1CCCN(C2Cc3ccccc3C2)C1 (stereo unspecified)	none
CCC(C)NS(=O)(=O)c1ccc(OC)c(C(=O)O)c1 (stereo unspecified)	none
O=C1NC(=Nc2ccc(Br)cc2)S/C1=C\c1ccccc1O	none
CC(=O)N1CCC(N(C)CC2CCCN(CCc3ccccc3C)C2)CC1 (stereo unspecified)	none
COc1cc(/C=C2\SC(=Nc3ccccc3Cl)NC2=O)ccc1OCC(=O)O	none
Nc1c(C(=O)Nc2ccccc2C(=O)O)sc2nc3c(cc12)CCCCCC3	none
O=C1NN(c2cccc(F)c2)C(=O)/C1=C\c1ccc(-c2ccc(C(=O)O)cc2)o1	none
COc1ccc(/C=C2\SC(=Nc3cccc(Cl)c3C)NC2=O)c(OC)c1	none
Cc1ccc(NC(=O)/C=C/c2ccco2)cc1F	none
CC1=NN(c2ccccc2)C(=O)/C1=C/c1ccccc1OCc1ccc(C(=O)O)cc1	RBX1-CUL1 inh 51
O=C(CN1C(=O)S/C(=C\c2cc(Cl)cc(Br)c2O)C1=O)Nc1ccccc1F	RBX1-CUL1 inh 26
CCOc1cc(/C=C2/SC(=O)N(Cc3cc4c(cc3Cl)OCO4)C2=O)ccc1OC(C)C	none
COC(=O)c1cccc(-c2ccc(/C=C3/C(=O)NN(c4ccc(Br)cc4)C3=O)o2)c1	none
O=C1C(=Nc2ccc(Cl)cc2)CC(c2ccccc2[N+](=O)[O-])N1c1ccc(Cl)cc1 (stereo unspecified)	none
CCCCOc1ccc(C(=O)C2C(=O)C(=O)N(CCCOC)C2c2ccc(O)c(OC)c2)cc1C (stereo unspecified)	none
Cc1ccc2oc(=O)c(-c3nc4ccccc4[nH]3)cc2c1	none
CN(C)CC1=Nc2ccccc2C1=O	none
CCOC(=O)c1cccc2c1N=C(C(=O)OC)C(C(=O)c1ccc(Cl)cc1)C2=O (stereo unspecified)	none
CCCC(=O)Nc1nnc(SCC2=Nc3cc(C)ccc3C(=O)C2)s1	none
CN1CCC2(CCCN(CC3CCCCC3)C2=O)C1 (stereo unspecified)	none
COc1ccc2c(c1)C(C1CCN(CCCC(C)O)CC1)Oc1ccccc1S2 (stereo unspecified)	none
CCCC(C(=O)O)N1C(=O)/C(=C/c2ccc(F)cc2)SC1=S (stereo unspecified)	none
Cc1ccc(C2SCCN2S(=O)(=O)c2ccc(C)cc2)cc1 (stereo unspecified)	none
O=C(Nc1ccc(N2CCCC2)c(Cl)c1)c1cccc2ccccc12	none
Cc1nc2n(n1)-c1nc3cc(Cl)ccc3cc1CS2	none
CCCN1C(=O)C(C#N)=C(C)/C(=C\c2ccc(-c3ccccc3)o2)C1=O	none
O=C(O)c1cc2ccoc2cc(C(=O)O)c1=O	RBX1-CUL1 inh 100
C=CCn1c(C)cn2c3c(=O)n(Cc4ccccc4C)c(=O)n(C)c3nc12	none
COC(=O)c1ccc(C(=O)OC)c(NC(=O)c2ccc(Br)cc2)c1	none
O=C(O)c1ccc(Nc2nc(Cl)nc(Cl)n2)cc1-c1c2ccc(=O)cc-2oc2cc(O)ccc12	RBX1-CUL1 inh 106.2
O=C(O)C(Cc1ccccc1)NS(=O)(=O)c1cccs1 (stereo unspecified)	none
CCOC(=O)C1=C(C)N=c2s/c(=C/c3ccccn3)c(=O)n2C1c1ccc(OC(C)C)cc1 (stereo unspecified)	none
COc1cc(/C=C2/SC(=S)N(CC(=O)O)C2=O)ccc1OC(=O)c1ccc(C)cc1	RBX1-CUL1 inh 93
COC(=O)CN1C(=O)S/C(=C/c2ccc(-c3cccc(C(=O)O)c3C)o2)C1=O	none
C=CCN1C(=O)/C(=C\c2c(OCC)ccc3ccccc23)SC1=S	none
Cc1ccc2nsnc2c1S(=O)(=O)Nc1ccccc1Br	none
CCOC(=O)C1(Cc2ccc(F)cc2F)CCCN(C(=O)c2ocnc2C)C1 (stereo unspecified)	none
COc1ccc2c(c1)C(=O)Cc1ccccc1O2	RBX1-CUL1 inh 67
O=c1/c(=C/c2ccccc2O)sc2n1C(c1cccs1)C1=C(N=2)c2ccccc2CC1 (stereo unspecified)	none
CC1C(=NC(=O)C2CCCO2)C(=O)N(c2ccccc2)N1C (stereo unspecified)	none
O=C1NC(=Nc2ccc(C(=O)O)cc2)S/C1=C/c1ccccc1OCc1ccccc1	RBX1-CUL1 inh 94
O=C1C2C(c3ccc(Br)cc3)OC3(C(=O)c4ccccc4C3=O)C2C(=O)N1c1ccc(Oc2ccc(Cl)cc2)cc1 (stereo unspecified)	none
COc1cc(/C=C2\SC(=Nc3cc(C)cc(C)c3)NC2=O)cc(Br)c1O	none
CCOc1ccccc1/C=C1\SC(=Nc2cccc(Cl)c2C)NC1=O	RBX1-CUL1 inh 26
CC(C)CCN1CCCC1C(=O)Nc1ccccc1Oc1cccnc1 (stereo unspecified)	none
O=C(O)COc1ccc(Br)cc1/C=C1/SC(=O)N(CC(=O)N2CCCC2)C1=O	none
O=C(Nc1ccc2nc(SCC(=O)N3CCOCC3)sc2c1)c1ccc(Br)cc1	none
CCN(CC)CCN=C(N)C(C#N)CC1=Nc2ccccc2C1=O (stereo unspecified)	none
Cc1cc(/C=C2/SC(=O)N(CC(=O)Nc3ccccc3F)C2=O)c(C)n1C	none
CCOc1ccc(/C=C2/C(=O)NN(c3cccc(F)c3)C2=O)cc1OC	none
O=C(NCn1cccnc1=O)c1ccc(Cl)cc1	none
COC(=O)COc1ccc2c(=O)c(Oc3ccccc3)c(C)oc2c1	none
CN(C(=O)c1ccccn1)C(Cc1ccccc1)C1CCN(C(=O)/C=C/c2ccccc2)CC1 (stereo unspecified)	none
COC(=O)C1C(=N)OC2=C(C(=O)CCC2)C1c1cccc(Br)c1 (stereo unspecified)	RBX1-CUL1 inh 106
CC1CCc2c(sc3nnn(CC(=O)Nc4ccccc4)c(=O)c23)C1 (stereo unspecified)	none
Cc1cc(/C=c2/sc3n(c2=O)C(c2ccc(F)cc2)C2=C(N=3)c3ccccc3CC2)c(C)n1-c1ccc(C(=O)O)cc1 (stereo unspecified)	none
CCOc1ccc(CNc2ncn[nH]2)cc1OC	none
CCOc1ccc2c(c1)c(=O)c(S(=O)(=O)c1ccc(C)cc1)cn2Cc1ccccc1Cl	none
Cc1ccccc1Sc1ccc([N+](=O)[O-])cn1	none
Fc1ccc(-c2cc(-c3ccccc3)nc(-n3cccn3)n2)cc1	none
CCOC(=O)COc1cc(Br)c(/C=C2/SC(=O)N(CC)C2=O)cc1OC	none
O=C1C(=O)c2c(C(=O)c3ccccc3)coc2C=C1Br	RBX1-CUL1 inh 104.0
O=S(=O)(c1c(F)c(F)c(F)c(F)c1F)C(F)F	RBX1-CUL1 inh 103
Fc1ccc(/C=C/c2nn3c(-c4ccco4)nnc3s2)cc1	none
CC(C)(C)c1ccc(CSc2nnc(COc3ccc(Cl)cc3)o2)cc1	none
COc1ccc(NC(=O)N=C2CN(CC(C)C)C(=O)c3ccccc32)c(OC)c1	none
